Drawing on PubChem BioAssay (NCATS), this text covers outcome, Potency and activity change, negative = cytotoxicity for nine molecules.

Results filed as inconclusive are left out. Where a call stands in place of a potency, no number is given. A number with no mark means an inactive call. Calls of active or inactive are those of the source. Calls follow the shape of the dose curve; as a rule, active = well fitted curve in the direction sought with a large enough effect; inconclusive = small, poorly fitted or top-dose-only effect, or another doubt; inactive = no such curve, though single readings can be large; an effect the other way counts as inactive or inconclusive. Where a SMILES comes first, the peptide text is derived from it. [ ]: non-standard residue; d: D form. Ala(indol-2-yl) = N[C@@H](Cc1cc2ccccc2[nH]1)C(=O)O; Aib = CC(C)(N)C(=O)O

The first test in a line: P-glycoprotein substrates identified in KB-3-1 adenocarcinoma cell line, qHTS therapeutic library screen (AID 1346986). Also: nearly all actives have a fitted effect of over 60% in size. The conditions noted are these: KB-3-1 parental cells viability, CellTiter-Glo, 72 h; series mostly up to 93.4 µM. Summed up: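 Compounds were tested in dose-response against KB-3-1 and KB-8-5-11 cells at 37 degree C for 72 h, and viability was measured by luminescence. AC50 values came from curve fitting with class-based activity calls.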
A general note: Quantitative high-throughput screening tests each substance at several concentrations.
As to `CC(C)(NC(=O)[C@@H](N)Cc1ccc(O)cc1)C(=O)N[C@@H](Cc1cc2ccccc2[nH]1)C(=O)N[C@@H](Cc1ccccc1)C(=O)O` (H-Y[Aib][Ala(indol-2-yl)]F-OH), the outcome was “inactive [at 9.29 µM]”.

As to `COc1ccc2c3c([nH]c2c1)C(C=C(C)C)N1C(=O)C2CCCN2C(=O)C1C3` (stereo unspecified), the Potency result is “inactive”.

In the case of `Cc1c(Cl)c(OCC(=O)N2CCN(C)CC2)nc2sc(C(=O)NC3CC3)c(N)c12`, the Potency entry is “inactive”.

On to `C[C@H]1O[C@@H](n2cnc3c(N)ncnc32)C[C@@H]1O`, for which the Potency result is “inactive”.

As for `CC(=O)O[C@H]1CN2CCC1CC2`, the Potency entry was “inactive”.

The next test is described as follows: P-glycoprotein substrates identified in KB-8-5-11 adenocarcinoma cell line, qHTS therapeutic library screen (AID 1346987). Also: nearly all actives have a fitted effect of over 65% in size. Also: potency is read from the fitted curve at half-maximal effect. Particulars: KB-8-5-11 (P-gp overexpressing) viability, CellTiter-Glo, 72 h; series mostly up to 44.5 µM. Summed up: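 P-gp-mediated resistance screen: KB-8-5-11 cells treated 72 h with compounds in dose-response. CellTiter-Glo viability.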
For the molecule `O=C(OC[C@H]1O[C@@H](Oc2ccc(O)cc2CO)[C@H](O)[C@@H](O)[C@@H]1O)c1ccccc1`, the Potency entry is “inactive”.

On to `CC(=O)O[C@@H]1[C@@H](O)[C@H]2O[C@@H]3C=C(C)[C@@H](O)C[C@]3(CO)[C@]1(C)[C@]21CO1`, for which the Potency was 904 nM (active).

Take `COc1cc2c(c(OC)c1OC)-c1ccc(SC)c(=O)cc1[C@@H](NC(C)=O)CC2`: the Potency was 231 nM (active).

`CC(C)(NC(=O)[C@@H](N)Cc1ccc(O)cc1)C(=O)N[C@@H](Cc1cc2ccccc2[nH]1)C(=O)N[C@@H](Cc1ccccc1)C(=O)O` (H-Y[Aib][Ala(indol-2-yl)]F-OH): the activity change, negative = cytotoxicity is 5.29% [at 9.29 µM].

For `COc1ccc2c3c([nH]c2c1)C(C=C(C)C)N1C(=O)C2CCCN2C(=O)C1C3` (stereo unspecified), the Potency entry is “inactive”.

For `C[C@@H]1C[C@@H](O)[C@]2(O)O[C@@H]3C[C@@]4(C=O)C(CC[C@@H]5C4CC[C@]4(C)[C@@](O)(C6=CC(=O)OC6)CC[C@]54O)C[C@H]3OC2O1` (stereo partly specified), the Potency is 1590 nM (active).
